HT1080 IDH1KD tx: toxicity to HT-1080 IDH1 knockdown cells (counter line) | actives 2% (n = 360,000) | HT-1080 IDH1 knockdown viability, ATP luminescence, 48 h | Potency, µM (series often up to 46.1 µM), hits mostly cytotoxic
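HT-1080-IDH1KD cells (IDH1 knocked down), 750/well in RPMI with 5% FBS, treated with compound 48 h at 37 degrees C. Viability by CellTiter-Glo luminescence, normalised to DMSO and no-cell wells; concentration-response curves classed.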
TDP1 cell CPT: DT40-hTDP1 cell growth loss with CPT; actives 12% (n = 420,000); AID 686979; Potency, µM (doses to about 46.2 µM), most hits filed as inhibitors; chicken DT40 Tdp1-/-;hTDP1 cells + 20 nM CPT, ATP luminescence, 48 h; further: nearly all actives have a fitted effect of over 55% in size
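Cell growth measured by CellTiter-Glo luminescence after a minimum 48 h, 37 C compound exposure with 20 nM CPT in Tdp1-knockout DT40 cells stably expressing hTDP1, seeded 400/well; qHTS titration format.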
HT1080NT lethal: kills 2HG-producing HT-1080-NT fibrosarcoma cells. actives 1.6% (n = 360,000). HT-1080-NT fibrosarcoma viability, CellTiter-Glo ATP luminescence, 48 h. AID 686970. Potency, µM (series often up to 46.1 µM), hits mostly cytotoxic;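 further: NT is the 2HG producing partner of a matched IDH1 knockdown line; nearly all actives have a fitted effect of over 55% in size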
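Luminescent CellTiter-Glo readout after 48 hours of compound exposure at 37 degrees C defined viability of HT-1080-NT cells. Activity was normalized to DMSO wells and cell-free media wells; concentration-response curves were fitted and assigned curve classes.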
DT40 TDP1 no CPT: qHTS for Inhibitors of human tyrosyl-DNA phosphodiesterase 1 (TDP1): qHTS in cells in absence of CPT; AID 686978, 2013; DT40 Tdp1-/- hTDP1 cells, no CPT, ATP luminescence, 48 h; Potency, µM (top dose mostly 46.2 µM), hits mostly inhibitors; actives 15% (n = 420,000); further: nearly all actives have a fitted effect of over 55% in size
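Chicken DT40 Tdp1-/- cells stably complemented with human TDP1 were seeded at 400 cells/well with DMSO in place of 20 nM camptothecin. After compound pinning, cells grew at least 48 hr at 37 °C; viability read by CellTiter-Glo luminescence.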
ALOX12 inh: blocks human arachidonate 12S-lipoxygenase | P18054 | purified 12hLO, xylenol orange hydroperoxide absorbance | Potency, µM (highest dose often 108 µM), most hits filed as inhibitors | actives 1.1% (n = 580,000)
Target sequence (P18054 whole entry, looked up): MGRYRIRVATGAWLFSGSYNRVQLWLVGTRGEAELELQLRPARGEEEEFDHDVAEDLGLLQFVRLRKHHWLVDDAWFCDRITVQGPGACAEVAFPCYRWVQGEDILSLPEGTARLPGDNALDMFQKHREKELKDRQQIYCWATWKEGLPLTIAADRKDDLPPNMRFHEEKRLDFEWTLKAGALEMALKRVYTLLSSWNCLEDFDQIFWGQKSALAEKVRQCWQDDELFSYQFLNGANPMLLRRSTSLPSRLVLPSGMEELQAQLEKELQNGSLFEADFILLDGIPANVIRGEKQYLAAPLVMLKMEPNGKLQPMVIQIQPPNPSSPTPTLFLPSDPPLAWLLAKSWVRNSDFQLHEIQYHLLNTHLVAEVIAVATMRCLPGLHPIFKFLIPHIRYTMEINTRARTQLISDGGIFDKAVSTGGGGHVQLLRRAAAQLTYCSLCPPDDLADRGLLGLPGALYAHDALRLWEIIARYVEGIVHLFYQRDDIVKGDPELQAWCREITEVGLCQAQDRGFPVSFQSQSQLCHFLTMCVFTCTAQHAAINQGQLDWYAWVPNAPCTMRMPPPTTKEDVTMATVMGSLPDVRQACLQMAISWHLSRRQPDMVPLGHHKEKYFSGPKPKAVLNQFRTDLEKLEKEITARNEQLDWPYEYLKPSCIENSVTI
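Hydroperoxide product was detected by ferrous iron/xylenol orange as the 573 to 405 nm absorbance ratio. Arachidonic acid at 40 uM (final) was turned over for 30 min at room temperature by 150 nM human 12hLO, pH 7.0 Hepes buffer, after 15 min compound preincubation.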
IL-1B inflam inh: blocks inflammasome-driven IL-1 beta release; actives 4.7% (n = 360,000); activity change, % at 57.5 µM; THP-1 LPS/ATP IL-1B secretion, AlphaLISA, 16 h; hits give low values; AID 743279; in the data active means activity change below about -50%; inconclusive means mostly about -30% to -49%
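THP-1 cells pretreated 1 hr with compounds (up to 57.5 uM final), then stimulated with LPS (250 ng/mL final) plus ATP (1.25 mM final); secreted IL-1B measured by AlphaLISA after 16 hr, decreased signal indicating inhibition.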
Numbers stand for hits; - = inactive; ? = inconclusive; . = no result given; [ ] = dose if it differs, or a comment. This excerpt belongs to a sample that is enriched for hits. Unless noted, the call rests on the fitted dose curve; in most records, active means well fitted curve in the direction sought with a large enough effect; inconclusive means small, poorly fitted or top-dose-only effect, or another doubt; inactive means no such curve, though single readings can be large; an effect the other way counts as inactive or inconclusive.

SMILES | HT1080 IDH1KD tx | TDP1 cell CPT | HT1080NT lethal | DT40 TDP1 no CPT | ALOX12 inh | IL-1B inflam inh
Cn1c2c(c(=O)[nH]c1=O)C(c1ccc(C(=O)O)cc1)C1=C(N2)c2ccccc2C1=O (stereo not given) | . | . | . | . | 44.7µM | .
CCc1ccc(S(=O)(=O)c2c(C(=O)c3ccc(C)c(C)c3)cnc3ccccc23)cc1 | . | ? | . | 13µM | - | .
O=C(Nc1cccc(C(F)(F)F)c1)C(Sc1ncnc2ccccc12)c1ccccc1 (stereo not given) | - | ? | - | 21µM | - | -108
COc1ccc(C2CCCN2CC(O)COc2ccccc2C(C)C)cc1 (stereo not given) | 21µM | 23µM | 21µM | 13µM | - | ?
CC(C)(C)C(=O)Nc1ccc(Sc2ccc([N+](=O)[O-])cc2)cc1 | - | 8.2µM | - | 7.3µM | - | -
COc1ccc(/C=C/C(=O)c2cc3c(cc2N)OCO3)cc1 | ? | ? | ? | 23.1µM | 35.5µM | -
CN(CC(=O)Nc1ccc(S(=O)(=O)N2CCCC2)cc1)CC(=O)Nc1cccc(F)c1 | - | 18.4µM | - | 23.1µM | - | -
CCOC(=O)c1sc(NC(=O)c2ccc(S(=O)(=O)N(CC)CC)cc2)nc1C | - | - | - | - | - | -
COc1ccc(C(=O)Nc2oc3ccc(Cl)cc3c(=O)c2-c2cccc(OC)c2)cc1 | . | . | . | . | - | .
COC(=O)[C@@H]1CCCN1Cc1ccc2c(c1)CN(Cc1ccccc1F)CCO2 | . | -[9.04 µM] | . | - | - | .
Cc1n[nH]c(C)c1CCCCOc1ccccc1[N+](=O)[O-] | - | 21µM | - | ? | ? | -
O=C(c1cn(Cc2ccccc2)nc1-c1cccnc1)N1CCN(Cc2c(F)cccc2Cl)CC1 | - | ? | - | 29.1µM | - | -
Cc1cccc(N2CCN(c3nc4ccccc4c(=O)n3-c3ccc(Cl)cc3)CC2)c1C | . | - | . | ? | - | .
CCC1CCCCN1S(=O)(=O)c1ccc(C(=O)Nc2sc3c(c2C(=O)NC)CCC3)cc1 (stereo not given) | . | 20.6µM | . | 16.4µM | - | .
CC(=O)C1=CCC(c2ccc(F)cc2)N(S(=O)(=O)c2ccc(C)cc2)C1 (stereo not given) | - | ? | - | 18µM | ? | -
O=C(N[C@H]1CCN2C(=O)c3cc(-c4cccs4)ccc3NC(=O)[C@H]12)c1cnccn1 | . | . | . | . | - | .
COc1ccc(N2CCN(C(=O)C3CC(=O)N(c4n[nH]c5cccc(F)c45)C3)CC2)cc1 (stereo not given) | . | . | . | . | - | .
Cc1ccc(-c2nn3c(=O)cc(CNC(=O)COc4cccc(C(F)(F)F)c4)nc3s2)cc1 | . | . | . | . | - | .
O=C(CCN1C(=O)/C(=C\c2ccccc2Cl)SC1=S)Nc1cccnc1 | - | - | - | ? | - | -52.5
COc1ccc(C2=CC(c3ccccc3F)n3ncc(C(=O)Nc4ccc(C)cc4)c3N2)cc1 (stereo not given) | . | 5.17µM | . | 20.6µM | - | .
O=S(=O)(Nc1cccc(-c2cn3ccsc3n2)c1)c1ccc(F)cc1 | - | ? | - | ? | - | -
CC(=O)N(C1CC1)C1CCOC2(CCN(C(=O)NCc3ccc(C)cc3)CC2)C1 (stereo not given) | . | . | . | . | - | .
Cc1cc(C(c2nnnn2Cc2ccccc2)N2CCOCC2)c(C)n1-c1ccc2c(c1)OCO2 (stereo not given) | 10µM | ? | ? | 16µM | . | -97
CC(=O)N(CCN(C(C)=O)c1ccccc1)c1ccccc1 | - | - | - | - | - | -
O=C(COc1ccc([N+](=O)[O-])cc1)NNC(=O)Nc1ccccc1F | 3.7µM | - | 4.1µM | - | - | -
SMILES | HT1080 IDH1KD tx | TDP1 cell CPT | HT1080NT lethal | DT40 TDP1 no CPT | ALOX12 inh | IL-1B inflam inh
C[C@@H]1CN([C@H](C)CO)C(=O)c2cc(NC(=O)Nc3ccc(F)cc3)ccc2O[C@@H](C)CCCCO[C@H]1CN(C)Cc1ccc(C(=O)O)cc1 | - | - | - | - | - | -
C=C(C)Cn1c(CCCNC(=O)CCC)nc2ccccc21 | - | 13µM | - | 15µM | - | -
COC[C@@H]1CN(C(=O)CCc2ccc(OC)cc2)C[C@H]1c1ccncc1 | . | . | . | . | - | .
CCC(CC)C(=O)Nc1cc(OC)c(OC)cc1C(=O)O | - | 16µM | - | 18µM | - | -
COc1ccc(N2C(=O)CCS2(=O)=O)cc1S(=O)(=O)N1CCC(C)CC1 | . | . | . | . | - | .
Cn1c(N)c(Sc2ccc([N+](=O)[O-])cc2)c(=O)n(C)c1=O | - | - | - | - | - | -
CCOC(=O)c1cc([N+](=O)[O-])sc1NC(=O)c1ccc(S(=O)(=O)N2CC3(C)CC2CC(C)(C)C3)cc1 (stereo not given) | - | 2.31µM | - | 2.59µM | - | -
Cc1ccncc1C(=O)N1CCCN(C(=O)C2CC2)C(c2ccccc2)CC(=O)NCC1 (stereo not given) | . | . | . | . | - | .
CNC(=S)N(Cc1cccs1)Cc1cc2ccc(OC)cc2[nH]c1=O | - | ? | - | 18µM | - | -
O=C(COC(=O)c1ccccc1OCc1ccccc1Cl)c1ccc(C2CCCCC2)cc1 | . | . | . | . | - | .
CCOc1ccc2[nH]c3c(NCCOC)ncnc3c2c1 | - | ? | - | - | - | -
CC1CCN(C(=O)Cn2c(=O)n(CCc3ccccc3)c(=O)c3ccccc32)CC1 | - | 14.6µM | - | 16.4µM | . | -
O=C(NCCc1nc2ccccc2n1CCOc1ccccc1)C1CCCCC1 | . | ? | . | - | . | .
Cc1ccc(C)c(N2CCN(C(C(=O)NC3CCCC3)C(C)C)CC2)c1 (stereo not given) | - | 18.4µM | - | 20.6µM | - | -
CC1=C(C(=O)OC2CCCCCCC2)C(c2ccc(O)cc2)NC(=O)N1 (stereo not given) | -[9.24 µM] | ? | ? | ? | ? | -55
COc1cc(/C=C2\SC(=S)N(Nc3ccccc3)C2=O)ccc1O | - | ? | - | ? | ? | -
OC[C@@H]1CN(Cc2ccc(F)cc2)C[C@H](n2cnc3c(NC4CC4)ncnc32)O1 | - | ? | - | - | - | -
O=C(c1ccc(C(F)(F)F)cc1)N1CCC(=O)N(C(CO)Cc2ccccc2)CC1 (stereo not given) | - | ? | - | ? | - | -
Cc1ccc(NC(=O)CN2C(=O)N/C(=C/c3cc(C)n(-c4cccc(C(=O)O)c4)c3C)C2=O)cc1 | - | - | - | - | 18µM | -
COc1ccc(-c2[nH]nc3nc(N4CCN(C(=O)c5ccoc5)CC4)cc(C(F)(F)F)c23)cc1 | ? | 8.2µM | ? | 8.2µM | - | -
Cc1ccc(CN(Cc2ccco2)C(=O)c2oc3c(C)c(C)ccc3c2C)cc1 | . | ? | . | 23.1µM | ? | .
CCOC(=O)C1=C(O)/C(=C/c2cc(OC)c(OC)c(OC)c2)SC1=Nc1ccc(OC)cc1 | - | ? | - | 21µM | - | -
COc1ccc(C)cc1NC(=O)CSc1nc(=O)n(Cc2ccccn2)c2c1CCC2 | . | ? | . | 21µM | - | .
CN(CC(=O)Nc1ccc(F)cc1)C(=O)c1ccc(-c2ccc(F)cc2)o1 | - | ? | - | 20.6µM | - | -

High-throughput results deposited in PubChem BioAssay by National Center for Advancing Translational Sciences (NCATS).
